# Reference: PubChem BioAssay (Tox21)
# A structure can be active in one record and inactive in another. Calls of active or inactive are those of the source. The call rests on the fitted dose curve.
# Biological target: Androgen receptor (Homo sapiens) (UniProt P10275)
# Experiment: qHTS assay to identify small molecule agonists of the androgen receptor (AR) signaling pathway in the presence of an antagonist (AID 1259381); further: nearly all actives have a fitted effect of over 15% in size
# Settings: MDA-kb2 MMTV-luciferase, AR agonist + nilutamide, 16 h; series mostly up to 92.4 µM; activation: at the top concentration
# Text: National Center for Advancing Translational Sciences [NCATS] NIH Chemical Genomics Center [NCGC] U.S. Environmental Protection Agency [EPA] National Institutes of Environmental Health Sciences [NIEHS] National Toxicology Program [NTP] Assay overview: Androgen receptor (AR) is an important member of nuclear receptor family. Its signaling plays a critical role in AR-dependent prostate cancer and other androgen related diseases. Considerable attention has been given in the past decades to develop methods to study and screen for the environmental chemicals that have the potential to interfere with metabolic homeostasis, reproduction, developmental and behavioral functions. Therefore AR binding assay for screening against androgen agonists and antagonists can be used to identify potential endocrine disruptors. MDA-kb2 cells (from ATCC, deposited by Wilson et al.) are human breast carcinoma cells that were stably transfected with a luciferase reporter gene under control of the MMTV promoter that contains response elements for both androgen receptor (AR) and glucocorticoid receptor (GR). This particular screening for measuring luciferase reporter gene activity using MDA-kb2 cells against Tox21 10K library compounds is a confirmation study on agonist mode screening in the presence of AR-antagonist compound (Nilutamide) at 3.0uM final concentration.
# Assay Protocol Summary: MDA-kb2 cells (cells cultured without CO2) were dispensed at 3,000 cells/well in 4uL of culture medium into white wall/solid-bottom 1536-well plates (Corning Life Sciences, Corning, NY) using a Multidrop Combi (Thermo Fisher Scientific Inc., Waltham, MA) dispenser. The assay plates were incubated at 37C and 0% CO2 for 5hr. One uL of 3.0uM (final concentration) Nilutamide or assay buffer was added using two separate tips of Flying Reagent Dispenser (FRD, Aurora Discovery, San Diego, CA). Then 23nL of compounds dissolved in DMSO at 15 concentrations and positive controls were transferred to the assay plates using a Pintool station (Wako, San Diego, CA). The assay plates were incubated at 37C and 0% CO2 for 16hr. For luciferase read, 4uL/well ONE-Glo reagent (Promega Corporation, Madison, WI) was added to each well of the assay plates using FRD. After 30min incubation at room temperature, the luminescence signal was measured using a ViewLux plate reader (PerkinElmer, Shelton, CT).
# On the % scale 0 is the no-effect control and ±100 the full control effect; potency means the concentration at half of the fitted maximal effect.
# Androgen receptor (Homo sapiens), sequence (P10275 whole entry, looked up): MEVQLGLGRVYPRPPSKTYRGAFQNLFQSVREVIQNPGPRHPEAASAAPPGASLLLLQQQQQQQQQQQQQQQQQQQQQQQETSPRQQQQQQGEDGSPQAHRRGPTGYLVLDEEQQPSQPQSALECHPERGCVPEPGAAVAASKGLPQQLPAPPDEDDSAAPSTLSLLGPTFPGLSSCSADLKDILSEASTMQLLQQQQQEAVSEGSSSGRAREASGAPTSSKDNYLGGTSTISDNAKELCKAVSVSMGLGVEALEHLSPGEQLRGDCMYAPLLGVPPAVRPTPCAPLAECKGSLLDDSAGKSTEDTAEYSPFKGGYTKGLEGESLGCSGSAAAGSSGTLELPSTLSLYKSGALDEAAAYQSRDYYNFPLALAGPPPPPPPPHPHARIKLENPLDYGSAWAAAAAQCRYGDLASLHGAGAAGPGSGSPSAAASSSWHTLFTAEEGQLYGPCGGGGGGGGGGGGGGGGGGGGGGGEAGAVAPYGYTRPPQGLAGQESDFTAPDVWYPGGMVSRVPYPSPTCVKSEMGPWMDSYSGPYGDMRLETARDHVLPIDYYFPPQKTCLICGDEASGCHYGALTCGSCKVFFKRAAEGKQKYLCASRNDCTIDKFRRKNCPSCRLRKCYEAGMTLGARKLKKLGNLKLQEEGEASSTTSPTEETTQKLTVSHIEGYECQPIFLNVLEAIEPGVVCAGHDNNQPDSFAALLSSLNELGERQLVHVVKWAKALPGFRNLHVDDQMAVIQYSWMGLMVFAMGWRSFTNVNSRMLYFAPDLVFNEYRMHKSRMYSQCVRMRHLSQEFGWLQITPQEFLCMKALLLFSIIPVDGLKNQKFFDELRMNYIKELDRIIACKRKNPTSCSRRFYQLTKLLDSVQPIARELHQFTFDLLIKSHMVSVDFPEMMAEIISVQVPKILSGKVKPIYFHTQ
Compound,activation,Potency
C[C@H]1[C@H](c2ccc(Cl)cc2)SC(=O)N1C(=O)NC1CCCCC1,-8.52% (inactive),
CCOP(=O)(OCC)Oc1nc(Cl)c(Cl)cc1Cl,1.66% (inactive),
C[C@]12CC[C@H]3[C@@H](CCC4=CC(=O)CC[C@@H]43)[C@@H]1CC[C@@H]2OC(=O)CCc1ccco1,,23.7 nM (active)
O=S1OCC2C(CO1)C1(Cl)C(Cl)=C(Cl)C2(Cl)C1(Cl)Cl (stereo not given),,inactive
CN(C)c1ccc(N)cc1,-9.26% (inactive),
ClC1(Cl)C2(Cl)C3(Cl)C4(Cl)C(Cl)(Cl)C5(Cl)C3(Cl)C1(Cl)C5(Cl)C24Cl (stereo not given),0.143% (inactive),
Oc1cc(Cl)c(Cl)c(Cl)c1Cl,-10.6% (inactive),
O=C(CCCCl)c1ccc(F)cc1,1.13% [at 42.5 µM] (inactive),
Nc1c(Cl)c(Cl)c(Cl)c(Cl)c1Cl,,54500 nM (active)
N#CC(C#N)=NNc1cccc(Cl)c1,-10.8% (inactive),
CC(C)NCC(O)c1ccccc1Cl (stereo not given),-0.872% [at 42.5 µM] (inactive),
CN(C)C(=S)SSC(=S)N(C)C,,inactive
BrCC(Br)(Br)Br,-8.19% (inactive),
CCC[CH2][Sn]([CH2]CCC)([CH2]CCC)[O][Sn]([CH2]CCC)([CH2]CCC)[CH2]CCC,-10.6% [at 8.39 µM] (inactive),
[O]=[Cr](=[O])([OH])[O][Cr](=[O])(=[O])[OH],,inactive
N#Cc1c2ccccc2cc2ccccc12,3.34% (inactive),
[Cl][Hg][c]1ccccc1,-10.8% (inactive),
CCCCCCC[CH2][Sn]([Cl])([Cl])[CH2]CCCCCCC,-8.29% (inactive),
O=C1C2(Cl)C3(Cl)C4(Cl)C(Cl)(Cl)C5(Cl)C3(Cl)C1(Cl)C5(Cl)C24Cl (stereo not given),,13.5 µM (active) and inactive
CC(Cc1ccccc1)N(C)Cc1ccco1 (stereo not given),1.12% [at 42.5 µM] (inactive),

Compound,activation,Potency
CCOC(=O)Cc1ccccc1,-1.4% (inactive),
BrCCCBr,11.9% (inactive),
CCC(OC(C)=O)C(CC(C)NC)(c1ccccc1)c1ccccc1 (stereo not given),-10.5% (inactive),
CC#C[C@]1(O)CC[C@H]2[C@@H]3C[C@H](C)C4=CC(=O)CC[C@]4(C)[C@H]3CC[C@@]21C,,237 nM (active)
CCO/N=C(\CC)C1=C(O)CC(c2c(C)cc(C)cc2C)CC1=O (stereo not given),7.14% (inactive),
O=C(NC(=O)c1ccccc1Cl)Nc1ccc(OC(F)(F)F)cc1,-1.09% (inactive),
O=c1[nH]c2cc(Cl)ccc2n1C1CCNCC1,-1.82% [at 42.5 µM] (inactive),
CCCCCCCc1ccc(O)cc1,0.624% (inactive),
Cc1ccc([N+](=O)[O-])[c]2c1[O][Hg]2,-9.7% [at 42.5 µM] (inactive),
O=[N+]([O-])C(Br)Br,-3.55% (inactive),
Cc1ccc(C)c2ccccc12,0.0822% (inactive),
COc1ccc2c(c1OC)C(=O)O[C@@H]2[C@H]1c2cc3c(cc2CCN1C)OCO3,-1.3% (inactive),
CC(=O)[O][Pb]([c]1ccccc1)([c]1ccccc1)[c]1ccccc1,-11.2% (inactive),
S=C=NCCc1ccccc1,-5.93% (inactive),
C=CCOC(=O)c1ccccc1N,-0.0122% (inactive),
CCNS(=O)(=O)C(F)(F)C(F)(F)C(F)(F)C(F)(F)C(F)(F)C(F)(F)C(F)(F)C(F)(F)F,-4.27% (inactive),
Cc1ccccc1OP(=O)(Oc1ccccc1C)Oc1ccccc1C,-2.77% (inactive),
Fc1ccc(C(OCCN2CCN(CCCc3ccccc3)CC2)c2ccc(F)cc2)cc1,-10.2% [at 42.5 µM] (inactive),
Cc1nn(-c2cc(NS(C)(=O)=O)c(Cl)cc2Cl)c(=O)n1C(F)F,1.51% (inactive),
CC(C)=CC1C(C(=O)OC(C#N)c2cccc(Oc3ccccc3)c2)C1(C)C (stereo not given),2.17% (inactive),
